Bioassay records: PubChem, National Center for Advancing Translational Sciences (NCATS)
RXFP1 agonist – qHTS Assay for Agonists of the Relaxin Receptor RXFP1; HEK293T-RXFP1 cAMP TR-FRET, 30 min; response scale: percent of porcine relaxin response, buffer zero; Potency, µM (doses to about 57.5 µM), for the others: at the top dose activation, usual class: activators; 370,000 tested, 0.3% active; active means well fitted activation curve with a large enough effect; inconclusive means small, poorly fitted or top-dose-only effect; further: potency means the concentration at half of the fitted maximal effect; on the % scale 0 is the no-effect control and ±100 the full control effect; nearly all actives have a fitted effect of over 60% in size
Target sequence (Q9HBX9 whole entry, looked up): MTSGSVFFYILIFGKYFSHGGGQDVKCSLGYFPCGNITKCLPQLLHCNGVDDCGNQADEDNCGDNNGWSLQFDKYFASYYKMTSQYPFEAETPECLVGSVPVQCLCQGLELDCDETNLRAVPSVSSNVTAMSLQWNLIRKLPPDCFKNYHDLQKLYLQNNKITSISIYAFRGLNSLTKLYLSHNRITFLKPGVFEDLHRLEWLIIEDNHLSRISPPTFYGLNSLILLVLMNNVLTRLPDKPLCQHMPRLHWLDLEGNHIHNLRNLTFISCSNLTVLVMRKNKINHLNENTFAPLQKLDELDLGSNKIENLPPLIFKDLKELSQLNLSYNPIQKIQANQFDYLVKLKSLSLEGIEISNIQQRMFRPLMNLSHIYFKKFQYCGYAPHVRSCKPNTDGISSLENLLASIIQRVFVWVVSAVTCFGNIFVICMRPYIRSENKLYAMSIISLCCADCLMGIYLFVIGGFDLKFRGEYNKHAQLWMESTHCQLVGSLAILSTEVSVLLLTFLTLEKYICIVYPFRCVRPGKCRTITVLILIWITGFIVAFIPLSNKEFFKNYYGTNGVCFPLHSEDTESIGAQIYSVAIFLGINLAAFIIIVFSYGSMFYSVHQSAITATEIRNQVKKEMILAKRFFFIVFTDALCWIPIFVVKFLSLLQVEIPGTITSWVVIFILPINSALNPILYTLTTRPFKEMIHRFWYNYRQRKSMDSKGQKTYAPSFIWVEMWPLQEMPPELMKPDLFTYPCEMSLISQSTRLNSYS
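Agonist response is measured as cAMP accumulation in an RXFP1-transfected HEK293T line under PDE4 inhibition. Values are scaled between buffer-only and 29 nM porcine relaxin, and EC50s come from standard Hill equation fits.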
gsp antag – qHTS for Antagonists of gsp, the Etiologic Mutation Responsible for Fibrous Dysplasia/McCune-Albright Syndrome: qHTS; gsp-mutant cells, cAMP HTRF, 30 min; Potency, µM (titrated, usually from 76.9 µM), for inactives: at the highest dose activity change, negative = inhibition, most hits filed as inhibitors; 340,000 tested, 0.4% active; AID 624288, 2012; calls by dose curve; cell line not stated here;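 further: intracellular cAMP measured with PDE inhibitor Ro 20-1724 present during compound exposure; potency means the concentration at half of the fitted maximal effect; on the % scale 0 is the no-effect control and ±100 the full control effect; nearly all actives have a fitted effect of over 65% in size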
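Cells in G418 medium, seeded 16-24 h, 37C; buffer exchange to DPBS + 1 mM CaCl2, 0.5 mM MgCl2, 0.05% BSA; cpds in DMSO + […] (300 uM stock), 30 min 37C; HTRF cAMP detection.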
gsp agonist – qHTS for Agonist of gsp, the Etiologic Mutation Responsible for Fibrous Dysplasia/McCune-Albright Syndrome: qHTS. Potency, µM (highest dose often 76.9 µM), for the others: at the highest dose activation (cAMP increase), actives largely listed as activators. 340,000 tested, 0.13% active. gsp mutant cells, cAMP HTRF, 30 min; active means well fitted activation curve with a large enough effect; inconclusive means small, poorly fitted or top-dose-only effect, or another doubt; inactive means no such curve, though single readings can be large or run the other way; cell line not stated here;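 further: phosphodiesterase inhibitor Ro 20-1724 added with compounds to block cAMP breakdown; potency means the concentration at half of the fitted maximal effect; nearly all actives have a fitted effect of over 60% in size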
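Cells stably selected in G418 were plated at 2000/well, grown 16-24 hr, then given compounds in DMSO with the PDE inhibitor […] (300 uM solution added) for 30 min at 37C; cAMP was read by HTRF.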
RXFP1 antagonist – qHTS Assay for Antagonists of the Relaxin Receptor RXFP1; Relaxin receptor 1 (Homo sapiens), Q9HBX9; HEK293-RXFP1, relaxin-stimulated cAMP HTRF, 30 min; stronger effect = lower value; activity change, negative = inhibition, % at 57.5 µM; 350,000 tested, 0.59% active; AID 1259400, 2018;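 active means activity change of -60% or lower, but not beyond a set lower limit; inconclusive means change between -60% and -40%, or beyond the set limit; inactive means change above -40%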; further: on the % scale 0 is the no-effect control and ±100 the full control effect
Numbers without * were called inactive; ? = inconclusive; . = not tested or not shown; [ ] = another dose, or the depositor's remark. Hits are enriched below; roughly 0.9% of the tested compounds scored in any of these assays.

SMILES | RXFP1 agonist | gsp antag | gsp agonist | RXFP1 antagonist
COc1ccc(C(O)C(C)NC(C)C(O)c2ccc(OC)cc2)cc1 (stereo not drawn) | . | 1% | 26% | -1
C[n+]1c(-c2ccccc2)cc(-c2ccc(Cl)cc2)cc1-c1ccccc1 | 3% | -4% | 32% | -88*
O=c1c2ccccc2nc(/C=C/c2ccccc2)n1-c1ccc(O)cc1 | 1% | -22% | -5% | -12
COc1ccc(OC)c(/C=N/OC(=O)Nc2ccc(Cl)cc2)c1 | 0% | -4% | -51% | 4
O=C(c1ccc(Cl)cc1)C1CCCN(Cc2ccc3c(c2)OCCO3)C1 (stereo not drawn) | 0% | 7% | -5%[15.4 µM] | -73*
O=C(O)CNC1c2ccccc2CSc2ccccc21 (stereo not drawn) | . | -11% | 10% | -63*
Cc1cccc(C(=O)Nc2ccc(C(=O)OCc3cc(=O)n4nc(C5CC5)sc4n3)cc2)c1 | ? | . | . | -3
O=c1[nH]c(=S)n(Cc2ccc(F)cc2)c(O)c1C=NCc1ccc2c(c1)OCO2 | 25µM* | 9% | ? | 6
COc1cccc(C(=O)CCN[C@@H](C)[C@H](O)c2ccccc2)c1 | . | . | . | 20
O=[N+]([O-])c1cc(Cl)c(O)c(-[n+]2c(-c3ccccc3)cc(-c3ccccc3)cc2-c2ccccc2)c1 | 0% | 13µM* | ? | -5
COC(=O)[C@@H](N)CCCN/C(N)=N/[N+](=O)[O-] | . | . | . | 15
COc1ccc2[nH]c(C)c(CCNCc3cc(OC)c(OC)c(OC)c3)c2c1 | -4% | -32% | 24%[15.4 µM] | -3
Cn1cccc1/C=C1/C(=O)NC(=S)N(Cc2ccc(F)cc2)C1=O | 6% | -25% | -5%[15.4 µM] | -69*
Cn1c(O)c(N=Nc2cccc(S(=O)(=O)N3CCOCC3)c2)c(=O)n(C)c1=O | 10µM* | 30% | ? | 4
CNC(=O)Oc1cc2c(cc1C(C)(C)C)CCC2 | . | -2% | ? | -86*
O=[N+]([O-])c1ccc(C[n+]2c(-c3ccccc3)cc(-c3ccccc3)cc2-c2ccccc2)cc1 | -1% | 0% | -50% | .
CN1/C(=C\C=C2C(=O)NC(=S)NC2=O)C(C)(C)c2ccccc21 | -5% | 50µM* | -130% | -13
c1ccc(-c2cc(-c3ccccc3)[n+](-c3ccccc3)c(-c3ccccc3)c2)cc1 | 7% | 50µM* | -5%[15.4 µM] | ?
O=C(c1ccc2c(c1)OCO2)C1CCCN(Cc2ccc(F)c(F)c2)C1 (stereo not drawn) | 1% | -11% | -8% | -22
CCOC(=O)c1ccc(-[n+]2c(-c3ccccc3)cc(-c3ccccc3)cc2-c2ccccc2)cc1 | -1% | -7% | . | .
O=C(O)c1ccc(/C=C/c2nc3ccccc3c(=O)n2-c2ccc(Br)cc2)cc1 | 0% | 14µM* | -31% | -4
COc1ccc(C(c2ccc(OC)cc2)C(Cl)(Cl)Cl)cc1 | 1% | -22% | . | -93*
COc1cc(CC2(CCc3ccncc3)C(=O)NC(=O)NC2=O)cc(OC)c1OC | 0% | 6% | 4% | -79*
CCON=C(CC)C1=C(O)CC(c2c(C)cc(C)cc2C)CC1=O (stereo not drawn) | . | . | . | -34
CCN1CCCC1CNC(=O)C(O)(c1ccccc1)c1ccccc1 (stereo not drawn) | . | . | . | 5
SMILES | RXFP1 agonist | gsp antag | gsp agonist | RXFP1 antagonist
O=C(NCC(c1ccco1)N1CCCC1)c1cccc(S(=O)(=O)N2CCc3ccccc32)c1 (stereo not drawn) | . | . | -75% | 4
Cc1ccccc1CN1C(=O)CN=C(c2ccccc2)c2cc(Cl)ccc21 | 1% | . | . | -95*
Nc1ccc2ccc3cccc[n+]3c2c1 | ? | 1% | ? | 4
CCC(=O)C(CCN(C)C)(c1ccccc1)c1ccccc1 | . | . | . | 9
COc1ccc(OC)c(CCNCc2c(C(=O)O)c(C)n(Cc3ccc(F)cc3Cl)c2C)c1 | 0% | . | . | -63*
O=C(O)c1cccc2c1NC(c1cccc([N+](=O)[O-])c1)C1CC(Sc3ccccc3[N+](=O)[O-])C(Cl)C21 (stereo not drawn) | 2% | ? | -16% | -4
O=C(CBr)Nc1ccc(Cl)cc1C(=O)c1ccccc1F | . | . | . | -27
O=C(O)c1ccc2c(c1)C1C(Cl)C(Sc3ccccc3[N+](=O)[O-])CC1C(c1cccc([N+](=O)[O-])c1)N2 (stereo not drawn) | -1% | -53% | -1%[15.4 µM] | -89*
Cc1ccc(-c2cc(-c3ccc(C)cc3)[n+](-c3ccccc3)c(-c3ccc(C)cc3)c2)cc1 | 0% | -23% | . | .
Cc1ccc(-c2cc(-c3ccccc3)cc(-c3ccccc3)[n+]2-c2ccccc2)cc1 | 2% | 50µM* | . | .
C[n+]1c(-c2ccccc2)c2cc(N)ccc2c2ccc(N)cc21 | 8% | 35µM* | . | .
CCC(=O)O[C@H]1CC[C@H]2[C@@H]3CCC4=CC(=O)CC[C@]4(C)[C@H]3CC[C@]12C | . | -13% | . | -68*
COc1ccc(-n2c(O)c(/C=C3\C=Nc4ccc(Br)cc43)c(=O)[nH]c2=O)c(OC)c1 | -3% | -18% | ? | -71*
Cc1nc2ccccc2c(=O)n1/N=C/c1cc(Br)cc(Br)c1O | . | ? | -1% | -79*
Cn1cccc1/C=C1/C(=O)NC(=O)N(Cc2ccc(F)cc2)C1=O | -3% | -11% | -36% | -39
CCOc1ccc(-n2nc3c(=S)[nH]nc(C)c3c2C)cc1 | 5.6µM* | 11% | ? | -4
COc1ccc(C(=O)C2CCCN(Cc3ccon3)C2)c(OC)c1 (stereo not drawn) | 4% | 50µM* | 4% | 1
CC1(C)OC(c2ccccc2)=C/C(=C/C=C2C(=O)NC(=S)NC2=O)O1 | 8% | 2% | -1% | -4
Cc1nc2ccccc2c(=O)n1-c1ccc(Br)cn1 | 2% | 8% | 3%[15.4 µM] | 1
Cc1cccc(C2=NCC(=O)N(CC(=O)NCc3ccco3)c3sc4c(c32)CCCC4)c1 | -1% | ? | -46% | -69*
CN(C)c1ccc(-[n+]2c(-c3ccccc3)cc(-c3ccccc3)cc2-c2ccccc2)cc1 | 8% | -24% | ? | -105*
O=c1oc2ccccc2c(O)c1[C@H]1c2ccc(O)cc2Oc2c1c(=O)oc1ccccc21 | 18µM* | 5% | 21% | 0
CN1CCC(N(Cc2ccccc2)c2ccccc2)CC1 | . | . | . | -7
O=C(Nc1ccc(Oc2ccc(Cl)cc2)c(Cl)c1)c1cc(I)cc(I)c1O | 2% | ? | . | -92*
C#CC(O)(C=CCl)CC (stereo not drawn) | . | . | . | -8
COc1ccc(CNCCc2c(C)[nH]c3ccc(OC(F)(F)F)cc23)c(OC)c1 | 0% | -1% | ? | -83*
CC1Sc2c(C(=O)O)c(=O)c3cc(F)c(N4CCNCC4)cc3n21 (stereo not drawn) | . | . | . | -3
CC(=O)OCC1=C(C(=O)O)N2C(=O)[C@@H](N)[C@H]2SC1 | . | . | . | 5
